For some assays here: Entries with a potency or affinity are not part of this list.
Columns and labels:
Design in all cases: scale not given: direction of the effect not stated beside the values
[1] = target: Protein translocase subunit SecA (Escherichia coli (strain K12)) (UniProt P10408); test: Assay to Identify E. coli SecA ATPase Inhibitors; assay type: functional; details: 30 µM
[2] = target: T1, Ubiquitin-activating enzyme e1, putative (Leishmania donovani (strain BPK282A1)) (UniProt E9BSI1); test: Leishmania donovani Ubiquitin Activating Enzyme (LdE1); assay type: functional; details: 30 µM
T1 sequence (whole entry): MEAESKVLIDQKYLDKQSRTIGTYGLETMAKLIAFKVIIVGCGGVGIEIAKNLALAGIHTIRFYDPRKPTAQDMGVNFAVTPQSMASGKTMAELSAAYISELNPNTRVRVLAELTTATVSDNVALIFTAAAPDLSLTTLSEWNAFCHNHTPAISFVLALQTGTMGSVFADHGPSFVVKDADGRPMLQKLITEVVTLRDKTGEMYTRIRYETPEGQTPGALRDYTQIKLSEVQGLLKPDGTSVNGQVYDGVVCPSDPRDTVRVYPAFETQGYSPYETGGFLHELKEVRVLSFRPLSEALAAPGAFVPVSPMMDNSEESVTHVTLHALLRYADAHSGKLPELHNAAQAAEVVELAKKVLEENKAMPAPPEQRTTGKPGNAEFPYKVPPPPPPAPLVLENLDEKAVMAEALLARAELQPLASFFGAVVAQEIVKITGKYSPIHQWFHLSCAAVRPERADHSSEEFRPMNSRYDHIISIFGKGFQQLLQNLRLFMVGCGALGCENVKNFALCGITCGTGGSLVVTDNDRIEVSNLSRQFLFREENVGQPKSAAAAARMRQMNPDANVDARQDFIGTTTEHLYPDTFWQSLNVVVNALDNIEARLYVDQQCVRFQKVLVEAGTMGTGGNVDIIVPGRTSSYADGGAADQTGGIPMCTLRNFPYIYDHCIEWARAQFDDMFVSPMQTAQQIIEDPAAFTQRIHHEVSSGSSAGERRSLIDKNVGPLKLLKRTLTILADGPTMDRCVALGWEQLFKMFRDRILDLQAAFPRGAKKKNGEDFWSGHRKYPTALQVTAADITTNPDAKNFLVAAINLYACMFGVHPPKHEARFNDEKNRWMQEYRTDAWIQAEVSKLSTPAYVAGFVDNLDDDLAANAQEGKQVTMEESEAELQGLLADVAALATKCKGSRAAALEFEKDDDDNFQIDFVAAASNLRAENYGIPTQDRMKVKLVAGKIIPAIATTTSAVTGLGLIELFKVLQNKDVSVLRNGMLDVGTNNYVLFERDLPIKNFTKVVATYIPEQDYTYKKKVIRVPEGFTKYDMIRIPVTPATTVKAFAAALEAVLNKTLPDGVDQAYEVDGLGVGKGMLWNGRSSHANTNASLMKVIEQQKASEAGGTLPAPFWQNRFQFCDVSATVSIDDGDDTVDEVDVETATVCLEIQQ

[3] = target: AMP-activated protein kinase, AMPK (Homo sapiens) (UniProt P54646+O43741+P54619+Q9UGJ0+Q9Y478+Q13131+Q9UGI9); test: AMP-dependent Kinase enzyme assay. An in vitro enzyme assay that detects ADP turnover that is directly proportional to AMPK activity. This uses naive AMPK that is activated during the assay with MK-8722; assay type: functional; details: 30 µM
[4] = target: Sialic acid-binding Ig-like lectin 9 (Homo sapiens) (UniProt Q9Y336); test: Hs-Siglec9 ALPHAscreen SOP 20170721; details: 10 µM
Trypanosoma cruzi = test: Trypanosoma cruzi phosphomannomutase and mannose-1-phosphate guanylyltransferase assay; assay type: functional; details: 10 µM
[5] = target: T2, Arginase-2, mitochondrial (Homo sapiens) (UniProt P78540); test: in vitro enzyme assay to detect the production of urea directly proportional to the activity of Arginase II; assay type: functional; details: 33.3 µM; also: in the data most compounds retested in dose-response had high values
T2 sequence (whole entry): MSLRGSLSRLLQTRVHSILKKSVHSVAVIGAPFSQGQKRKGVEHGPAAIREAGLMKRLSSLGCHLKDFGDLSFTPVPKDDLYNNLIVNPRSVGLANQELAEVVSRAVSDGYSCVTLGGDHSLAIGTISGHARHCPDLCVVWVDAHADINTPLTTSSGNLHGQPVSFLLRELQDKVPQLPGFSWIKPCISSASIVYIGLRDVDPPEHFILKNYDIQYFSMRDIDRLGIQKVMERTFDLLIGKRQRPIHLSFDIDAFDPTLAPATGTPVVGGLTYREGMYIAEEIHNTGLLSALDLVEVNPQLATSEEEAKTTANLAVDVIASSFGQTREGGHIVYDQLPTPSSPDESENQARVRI

[6] = target: T3, Proteasome subunit beta (Trypanosoma cruzi) (UniProt O96673); test: Trypanosoma cruzi proteasome chymotrypsin-like activity (TcProtChymo) assay.; also: in the data most compounds retested in dose-response had high values; assay type: functional; details: 9.37 µM
T3 sequence (whole entry): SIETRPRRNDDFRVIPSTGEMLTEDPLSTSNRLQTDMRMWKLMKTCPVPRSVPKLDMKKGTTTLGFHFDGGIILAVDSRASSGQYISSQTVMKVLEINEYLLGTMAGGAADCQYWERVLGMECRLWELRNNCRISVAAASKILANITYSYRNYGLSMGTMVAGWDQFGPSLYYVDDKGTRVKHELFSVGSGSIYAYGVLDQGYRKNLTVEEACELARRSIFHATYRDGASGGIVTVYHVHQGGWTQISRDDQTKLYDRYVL

Homo sapiens = organism: Homo sapiens; test: To identify inhibition of the IFN signalling (Jak-Stat) pathway via expression of an eGFP reporter gene under the control of an IFN-stimulated response element (ISRE) containing MxA promoter.; assay type: functional; details: 30 µM
[7] = target: T4, Tyrosyl-tRNA synthetase, putative (Trypanosoma cruzi (strain CL Brener)) (UniProt Q4DSP6); test: Trypanosoma cruzi tyrosyl tRNA synthetase (TcYRS) _High Tyrosine SOP; assay type: functional; details: 30 µM; also: in the data most compounds retested in dose-response had high values
T4 sequence (whole entry): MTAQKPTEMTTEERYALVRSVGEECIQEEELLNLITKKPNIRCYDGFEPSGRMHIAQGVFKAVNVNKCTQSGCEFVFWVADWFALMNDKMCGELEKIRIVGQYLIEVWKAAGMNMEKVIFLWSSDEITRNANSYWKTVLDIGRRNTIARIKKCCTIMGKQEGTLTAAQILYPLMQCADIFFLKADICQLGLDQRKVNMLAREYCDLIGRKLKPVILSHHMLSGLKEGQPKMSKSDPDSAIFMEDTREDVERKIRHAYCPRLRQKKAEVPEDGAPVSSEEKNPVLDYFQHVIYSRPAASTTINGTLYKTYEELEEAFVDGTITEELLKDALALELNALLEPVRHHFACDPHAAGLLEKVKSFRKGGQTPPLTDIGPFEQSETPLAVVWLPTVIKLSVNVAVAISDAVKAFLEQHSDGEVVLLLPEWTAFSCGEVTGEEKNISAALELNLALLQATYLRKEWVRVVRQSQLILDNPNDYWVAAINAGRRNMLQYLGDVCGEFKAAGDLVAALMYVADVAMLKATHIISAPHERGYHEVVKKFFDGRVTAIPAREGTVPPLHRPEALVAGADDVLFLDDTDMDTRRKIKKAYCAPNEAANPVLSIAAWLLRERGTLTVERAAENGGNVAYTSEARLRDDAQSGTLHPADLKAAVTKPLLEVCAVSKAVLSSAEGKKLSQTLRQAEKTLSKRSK

[8] = target: T4, Tyrosyl-tRNA synthetase, putative (Trypanosoma cruzi (strain CL Brener)); test: Trypanosoma cruzi tyrosyl tRNA synthetase (TcYRS) SOP; assay type: functional; details: 30 µM
[9] = target: Chromo domain-containing protein 1 (Saccharomyces cerevisiae (strain ATCC 204508 / S288c) (Baker's yeast)) (UniProt P32657); test: ScCHD-1 Enzyme Inhibition Assay; assay type: functional; details: 30 µM; also: in the data most compounds retested in dose-response had high values
Chain of Chromo domain-containing protein 1 (Saccharomyces cerevisiae (strain ATCC 204508 / S288c) (Baker's yeast)) (P32657 whole entry, the tested form may be a part): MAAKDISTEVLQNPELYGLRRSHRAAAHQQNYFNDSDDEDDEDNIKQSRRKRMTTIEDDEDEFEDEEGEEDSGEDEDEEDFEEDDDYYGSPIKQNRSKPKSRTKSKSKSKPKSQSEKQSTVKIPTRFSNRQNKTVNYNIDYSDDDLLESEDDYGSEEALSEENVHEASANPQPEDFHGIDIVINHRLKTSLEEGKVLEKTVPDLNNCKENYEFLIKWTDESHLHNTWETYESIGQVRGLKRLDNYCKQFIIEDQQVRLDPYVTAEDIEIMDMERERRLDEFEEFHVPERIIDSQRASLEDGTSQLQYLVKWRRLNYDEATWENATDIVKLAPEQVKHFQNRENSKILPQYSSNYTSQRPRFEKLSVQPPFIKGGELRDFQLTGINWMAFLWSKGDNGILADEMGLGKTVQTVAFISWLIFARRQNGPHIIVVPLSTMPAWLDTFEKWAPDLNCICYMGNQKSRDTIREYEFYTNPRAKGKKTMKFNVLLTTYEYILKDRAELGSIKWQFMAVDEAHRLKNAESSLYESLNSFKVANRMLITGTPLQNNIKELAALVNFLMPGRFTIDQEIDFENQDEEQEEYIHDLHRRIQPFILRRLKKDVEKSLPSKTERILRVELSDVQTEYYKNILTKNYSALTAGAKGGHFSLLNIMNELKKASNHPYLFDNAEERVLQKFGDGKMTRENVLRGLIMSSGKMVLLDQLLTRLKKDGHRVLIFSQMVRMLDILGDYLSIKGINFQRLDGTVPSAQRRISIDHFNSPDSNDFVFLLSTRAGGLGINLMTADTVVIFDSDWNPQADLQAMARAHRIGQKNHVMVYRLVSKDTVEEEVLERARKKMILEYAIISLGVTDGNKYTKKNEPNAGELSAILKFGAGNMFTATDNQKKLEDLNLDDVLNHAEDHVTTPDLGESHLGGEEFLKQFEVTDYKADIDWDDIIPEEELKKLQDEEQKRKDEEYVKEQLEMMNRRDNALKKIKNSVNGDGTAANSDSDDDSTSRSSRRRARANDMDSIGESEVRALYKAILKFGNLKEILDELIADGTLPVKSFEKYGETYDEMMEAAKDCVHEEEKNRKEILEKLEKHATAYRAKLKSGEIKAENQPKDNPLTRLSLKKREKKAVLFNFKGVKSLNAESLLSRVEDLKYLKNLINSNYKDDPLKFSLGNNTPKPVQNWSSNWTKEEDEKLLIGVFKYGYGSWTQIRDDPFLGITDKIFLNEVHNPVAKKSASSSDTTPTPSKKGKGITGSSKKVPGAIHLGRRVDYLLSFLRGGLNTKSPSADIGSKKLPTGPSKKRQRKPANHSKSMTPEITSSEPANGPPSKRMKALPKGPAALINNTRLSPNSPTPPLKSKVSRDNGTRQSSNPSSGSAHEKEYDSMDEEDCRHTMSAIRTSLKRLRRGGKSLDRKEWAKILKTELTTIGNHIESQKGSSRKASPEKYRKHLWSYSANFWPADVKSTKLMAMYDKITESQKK

Chain of Protein translocase subunit SecA (Escherichia coli (strain K12)) (P10408 whole entry): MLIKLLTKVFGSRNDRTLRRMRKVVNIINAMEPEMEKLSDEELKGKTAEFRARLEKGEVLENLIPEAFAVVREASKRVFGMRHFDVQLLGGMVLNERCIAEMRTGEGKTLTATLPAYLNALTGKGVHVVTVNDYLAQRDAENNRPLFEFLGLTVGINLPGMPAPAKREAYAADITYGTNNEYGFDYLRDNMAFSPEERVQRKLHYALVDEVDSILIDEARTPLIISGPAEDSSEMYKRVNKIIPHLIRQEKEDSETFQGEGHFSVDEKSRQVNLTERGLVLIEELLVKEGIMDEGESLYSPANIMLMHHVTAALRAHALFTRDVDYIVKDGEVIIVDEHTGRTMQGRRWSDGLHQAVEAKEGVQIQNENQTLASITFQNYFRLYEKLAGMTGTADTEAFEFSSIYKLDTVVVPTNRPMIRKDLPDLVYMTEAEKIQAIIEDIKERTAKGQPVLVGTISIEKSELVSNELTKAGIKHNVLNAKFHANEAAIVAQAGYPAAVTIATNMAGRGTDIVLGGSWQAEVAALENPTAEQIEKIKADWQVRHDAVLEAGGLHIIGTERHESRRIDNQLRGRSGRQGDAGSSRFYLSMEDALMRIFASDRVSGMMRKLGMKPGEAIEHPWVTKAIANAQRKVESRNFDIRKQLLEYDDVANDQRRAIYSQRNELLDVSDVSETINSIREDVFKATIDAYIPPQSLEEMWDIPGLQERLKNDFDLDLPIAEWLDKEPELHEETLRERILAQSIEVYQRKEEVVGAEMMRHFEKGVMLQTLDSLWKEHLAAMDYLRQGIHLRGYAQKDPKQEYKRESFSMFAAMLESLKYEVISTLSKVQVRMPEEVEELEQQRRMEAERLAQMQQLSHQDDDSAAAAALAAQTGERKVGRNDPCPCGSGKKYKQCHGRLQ
Chain of Sialic acid-binding Ig-like lectin 9 (Homo sapiens) (Q9Y336 whole entry): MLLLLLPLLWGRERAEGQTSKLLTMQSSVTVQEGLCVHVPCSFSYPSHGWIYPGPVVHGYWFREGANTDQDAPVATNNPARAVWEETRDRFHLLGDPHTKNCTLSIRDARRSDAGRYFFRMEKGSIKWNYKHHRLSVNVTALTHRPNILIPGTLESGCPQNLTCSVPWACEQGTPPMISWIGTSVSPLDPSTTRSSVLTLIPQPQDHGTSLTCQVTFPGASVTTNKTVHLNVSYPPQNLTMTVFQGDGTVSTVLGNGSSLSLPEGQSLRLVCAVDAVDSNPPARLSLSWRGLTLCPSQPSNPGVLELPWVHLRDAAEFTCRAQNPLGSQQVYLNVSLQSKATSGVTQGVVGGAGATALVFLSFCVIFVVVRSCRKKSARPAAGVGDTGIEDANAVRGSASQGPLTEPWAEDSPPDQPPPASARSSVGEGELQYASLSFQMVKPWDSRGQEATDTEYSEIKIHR

| Structure (SMILES) | Percent Effect [1] [%] | Percent Effect [2] [%] | Percent Effect [3] [%] | Percent Effect [4] [%] | Percent Effect (Trypanosoma cruzi) [%] | Percent Effect [5] [%] | Percent Effect [6] [%] | Percent Effect (Homo sapiens) [%] | Percent Effect [7] [%] | Percent Effect [8] [%] | Percent Effect [9] [%] |
| --- | --- | --- | --- | --- | --- | --- | --- | --- | --- | --- | --- |
| CC(NC(=O)Nc1cc(F)ccc1N1CCCCC1)c1nncn1C (stereo not given) | -4.95 | 5.41 | -5.33 | -3.53 | -3.49 | 2.81 | -3.78 | 1.69 | 1.48 | 1.24 | -2.66 |
| CCCN1CCCn2nc(CNC(=O)CCc3scnc3C)cc2C1 | -2.71 | 20.8 | -13.3 | 19.9 | 3.98 | 8.39 | 16.7 | -7.34 | 5.26 | 17.9 | -7.37 |
| Cc1cnn(C2CCCN(C(=O)CCCNc3ncccn3)C2)c1 (stereo not given) | 0.326 | 21.6 | -4.82 | -6.78 | -4.62 | 0 | 10.3 | 6.71 | -13.3 | 16.1 | -4.22 |
| CCc1ccccc1NC(=O)N1CCn2cnc(COC)c2C1 | -3.57 | 8.11 | -9.76 | 17.5 | 5.38 | 15.1 | 0.601 | 17.8 | 5.38 | -1.24 | -5.57 |
| CNc1nc(CNC(=O)Nc2cccc(F)c2)cs1 | -4.85 | 8.11 | -3.94 | 12.7 | -1.39 | -4.99 | 1.62 | 1.99 | 5.94 | 6.1 | 8.34 |
| CN(C)C(=O)NC[C@H]1OC[C@@H]2CCN(Cc3ccoc3)C[C@@H]21 | 2.83 | 2.67 | 24.1 | -3.37 | -5.41 | -66.8 | 8.38 | 36.1 | 3.12 | 10 | -4.56 |
| Cc1cc(CN2CCN(c3ccc4nncn4n3)C(C)C2)no1 (stereo not given) | -6.67 | 20.8 | -6.96 | 14.4 | 5.8 | 4.63 | 11.2 | 19.6 | 9.71 | 21.9 | -10.9 |
| COc1cc(C(=O)NC(CC(=O)O)c2cccs2)cc(Cl)c1OC (stereo not given) | -3 | 8.86 | 6.71 | -5.2 | -3.79 | 1.07 | 20.9 | -0.746 | 2.08 | 5.06 | -25.4 |
| CCOc1ccc(-n2nnc(C(=O)O)c2-c2ccccn2)cc1 | -1.24 | 7.89 | 4.82 | -2.3 | 0.487 | 0 | 29.2 | 5.63 | 3.19 | 13 | -4.17 |
| CN(Cc1nc(-c2ccco2)no1)C1CCCN(c2cccnn2)C1 (stereo not given) | -1.52 | 20.2 | -5.85 | -5.93 | 2.17 | 1.14 | 16.1 | 11.9 | 6.4 | 21.5 | -10.1 |

Reference: ChEMBL document CHEMBL3988442, “University of Dundee, Small-Polar-MMV Screening Library” (2021)
